From ChEMBL document CHEMBL4513146, “CO-ADD screening of Karazin Kharkiv National University (Ukraine) compounds” come the findings set out here.

Molecules are shown by their SMILES. Potency and affinity values are given separately.

The assay deals with Staphylococcus aureus. As to conditions: Concentration 32 ug.mL-1;; ASSAY_TEST Inhibition of Bacterial Growth; detection method Absorption (OD600); MEDIA CAMHB; plate type 384well; NBS; CORNING #3640; time 18 hr.
For `COc1ccc(-n2ccn3c(-c4cccc([N+](=O)[O-])c4)nnc3c2=O)cc1`, the Inhibition turned out to be 3.65%. The same measure for `CCCCOc1ccc(-c2cc3c4nnc(SCC(=O)N(C)c5ccc(F)cc5)n4ccn3n2)cc1`: -20.91%. In the case of `CCc1nnc2c(SCC(=O)Nc3ccc(OC)c(Cl)c3)nc3ccccc3n12` it was 9.23%; in that of `COc1ccc(NC(=O)Cn2nc3ccc(SCc4ccc(Cl)cc4)nn3c2=O)cc1`, -5.92%; in that of `O=S(=O)(c1ccc2nncn2c1)N(Cc1cc(F)cc(F)c1)c1cc(F)cc(F)c1`, -5.61%. The same measure for `O=C(CSc1nnc2c(=O)n(-c3cccc(F)c3)ccn12)Nc1ccc(Br)cc1F`: 15.57%. Consider `COc1ccc(-c2cc3c4nnc(SCC(=O)Nc5ccccc5C(F)(F)F)n4ccn3n2)cc1`, for which the Inhibition is listed as -10.53%. The same measure for `CCOC(=O)c1ccccc1NC(=O)Cn1nc2c3sc(N4CCCC4)nc3ncn2c1=O`: 11.36%; for `O=C(CCc1nnc2c(N3CCCCC3)nc3ccccc3n12)NCc1ccc2c(c1)OCO2`: 17.67%. Turning to `O=c1n(Cc2nc(-c3ccc(Br)cc3)no2)nc2ccc(-c3ccccc3)nn12`, the Inhibition amounted to 5.03%. The same measure for `Cc1cc(NC(=O)CSc2nc3ccccc3n3cnnc23)ccc1Br`: 13.29%; for `COc1ccc(NC(=O)Cn2nc3c4cc(-c5ccc(C)c(C)c5)nn4ccn3c2=O)c(OC)c1`: -8.81%; for `Cc1ccc(C)c(Cn2nc3n(CCC(C)C)c(=O)c4sccc4n3c2=O)c1`: 8.96%. In the case of `O=C(CCc1nnc2c3cc(-c4ccccc4)nn3ccn12)N1CCN(C(=O)c2ccco2)CC1` it was 7.4%.

`COc1cc(NC(=O)CSc2nnc3c(=O)n(-c4ccc(C)c(C)c4)ccn23)cc(OC)c1`: the Inhibition turned out to be 3.54%.

For the compound `O=C(CSc1nnc2c3cc(-c4ccccc4)nn3ccn12)NCc1ccc(Cl)cc1`, the Inhibition came to 6.91%. Regarding `Cc1ccc(CN(c2ccc(C(C)C)cc2)S(=O)(=O)c2cccn3c(C)nnc23)cc1`, the Inhibition came out at 3.26%. The same measure for `COc1ccc(-c2cc3c4nnc(SCC(=O)NCc5ccccc5)n4ccn3n2)cc1`: -8.9%; for `CCc1ccc(N(Cc2ccc(C)cc2)S(=O)(=O)c2cccn3cnnc23)cc1`: 18.47%; for `Cc1cc(C)c(NC(=O)Cn2nc3c(SC4CCCCC4)nccn3c2=O)c(C)c1`: 12.7%.

As for `Cc1ccc(Sc2ccc3nn(CC(=O)Nc4ccc(F)c(Cl)c4)c(=O)n3n2)cc1`, the Inhibition came out at 7.06%. On to `COc1ccc(NC(=O)Cn2nc3c4cc(-c5ccc(C)c(C)c5)nn4ccn3c2=O)cc1OC`, for which the Inhibition is on record as 7.31%. In the case of `CSc1ccc(CNC(=O)Cn2nc3c(Oc4ccc(C)cc4)nccn3c2=O)cc1` it was -14.59%. In the case of `COc1cccc(Oc2nccn3c(=O)n(CC(=O)Nc4ccccc4C(F)(F)F)nc23)c1` it was 13.2%.

Turning to `COc1cccc(CN(c2cccc(C)c2)S(=O)(=O)c2ccc3nnc(C)n3c2)c1`, the Inhibition stood at 1.31%. The same measure for `Cc1cc(C)cc(N(Cc2ccc(F)cc2)S(=O)(=O)c2cccn3cnnc23)c1`: -4.06%.

As for `O=C(CSc1nnc2c(=O)n(-c3ccccc3)ccn12)Nc1ccc(F)cc1`, the Inhibition amounted to 5.78%. The same measure for `Cc1cc(C)cc(Nc2nc(C)cc3nn(CC(=O)Nc4ccc(C)c(F)c4)c(=O)n23)c1`: 9.64%; for `CCOc1ccc(-n2ccn3c(SC(CC)C(=O)Nc4ccc(C(C)C)cc4)nnc3c2=O)cc1` (stereo not given): 5.33%. Take `CCc1nnc2c(SCC(=O)Nc3c(C)cc(C)cc3C)nc3ccccc3n12`: the Inhibition came out at 7.54%. In the case of `CCc1nnc2c(S(=O)(=O)N(Cc3ccccc3Cl)c3ccccc3)cccn12` it was 0.81%; in that of `Cc1cccc(NC(=O)c2ccc3nn(CC(=O)N4CCc5ccccc5C4)c(=O)n3c2)c1`, -5.11%. In the case of `Cc1ccc(-c2cc3c4nn(CC(=O)Nc5ccccc5F)c(=O)n4ccn3n2)cc1C` it was -4%; in that of `COc1cccc(NC(=O)Cn2nc3c(Oc4ccccc4)nccn3c2=O)c1`, 0.03%; in that of `O=C(Cn1nc2c3sccc3ncn2c1=O)Nc1ccc2c(c1)OCO2`, -1.71%. In the case of `Cc1ccc(NC(=O)CSc2nc3ccccc3n3c(C(C)C)nnc23)cc1Cl` it was -8.33%; in that of `CCCn1c(=O)c2sccc2n2c(=O)n(CC(=O)c3ccccc3)nc12`, 3.8%.

As to `O=C(Cn1nc2ccc(Sc3cccc(F)c3)nn2c1=O)Nc1ccc2c(c1)OCCO2`, the Inhibition was 11.29%. In the case of `CCc1ccccc1Sc1nccn2c(=O)n(CC(=O)N3CCN(c4ccccc4)CC3)nc12` it was -10.72%. The same measure for `Cc1cccc(CN(c2ccc(F)cc2)S(=O)(=O)c2ccc3nnc(C)n3c2)c1`: 5.07%.
